# Measured values as given in the supplement of paper PMC3334620.
# Over roughly 33,000 sequences, “E-score (-0.5 to 0.5)” has its median near -0.053; the highest 2% begin near 0.37. This excerpt belongs to a sample that is enriched for the highest values.
# Biological target: Hap1 (UniProt P0CE41)
# Assay: PBM E-score (8-mer binding enrichment) (E-score (-0.5 to 0.5)); higher = stronger / more preferred TF binding
# Details: protein concentration: 200 nM; construct: GST-DNA-binding domain
# Method in brief: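 Universal all-10-mer Agilent arrays, double-stranded by primer extension on fresh or once-stripped slides, were probed with about 100-200 nM GST-tagged yeast transcription factors made by PURExpress. Fluorescent anti-GST detected bound protein, and masliner normalised the scans. E-scores from the Universal PBM Analysis Suite were given to each ungapped eight-base word pooled with its reverse complement.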
# Sequence of UniProt P0CE41 (P0CE41 whole entry): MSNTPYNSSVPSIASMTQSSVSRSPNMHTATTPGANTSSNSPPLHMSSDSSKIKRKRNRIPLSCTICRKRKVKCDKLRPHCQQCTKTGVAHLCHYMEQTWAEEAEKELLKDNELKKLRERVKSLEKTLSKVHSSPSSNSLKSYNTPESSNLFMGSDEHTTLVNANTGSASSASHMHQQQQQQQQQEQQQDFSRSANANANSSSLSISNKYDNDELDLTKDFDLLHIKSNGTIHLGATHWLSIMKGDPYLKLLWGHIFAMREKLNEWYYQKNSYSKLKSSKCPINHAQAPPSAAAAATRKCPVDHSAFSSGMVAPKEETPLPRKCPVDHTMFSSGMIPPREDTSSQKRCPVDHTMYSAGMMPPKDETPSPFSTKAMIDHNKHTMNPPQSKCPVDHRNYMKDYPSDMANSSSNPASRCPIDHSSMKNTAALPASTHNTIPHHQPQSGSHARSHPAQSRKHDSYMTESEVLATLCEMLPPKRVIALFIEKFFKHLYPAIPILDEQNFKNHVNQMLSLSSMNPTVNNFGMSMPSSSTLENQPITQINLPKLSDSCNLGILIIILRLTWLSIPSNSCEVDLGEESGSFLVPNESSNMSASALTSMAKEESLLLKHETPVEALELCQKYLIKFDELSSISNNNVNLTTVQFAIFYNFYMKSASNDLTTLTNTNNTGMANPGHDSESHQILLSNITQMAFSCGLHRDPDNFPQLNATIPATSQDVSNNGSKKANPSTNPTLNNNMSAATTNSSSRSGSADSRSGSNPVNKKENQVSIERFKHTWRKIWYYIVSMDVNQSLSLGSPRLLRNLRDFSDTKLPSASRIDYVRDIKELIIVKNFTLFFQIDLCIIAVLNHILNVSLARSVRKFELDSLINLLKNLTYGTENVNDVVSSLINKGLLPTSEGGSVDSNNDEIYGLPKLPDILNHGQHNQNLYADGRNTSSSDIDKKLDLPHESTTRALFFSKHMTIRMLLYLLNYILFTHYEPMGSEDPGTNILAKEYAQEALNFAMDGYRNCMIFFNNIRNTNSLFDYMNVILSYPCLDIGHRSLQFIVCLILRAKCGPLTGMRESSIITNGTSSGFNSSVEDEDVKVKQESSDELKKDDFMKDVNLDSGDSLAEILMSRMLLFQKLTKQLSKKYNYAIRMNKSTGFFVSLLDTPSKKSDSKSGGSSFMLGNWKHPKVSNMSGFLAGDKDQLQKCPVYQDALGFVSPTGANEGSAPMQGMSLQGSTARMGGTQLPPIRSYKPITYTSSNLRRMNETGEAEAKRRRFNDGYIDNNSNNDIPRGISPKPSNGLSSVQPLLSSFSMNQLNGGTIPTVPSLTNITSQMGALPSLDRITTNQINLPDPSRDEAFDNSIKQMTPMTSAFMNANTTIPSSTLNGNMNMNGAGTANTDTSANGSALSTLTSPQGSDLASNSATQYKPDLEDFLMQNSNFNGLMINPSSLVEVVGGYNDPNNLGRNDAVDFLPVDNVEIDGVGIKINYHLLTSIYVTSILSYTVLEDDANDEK
row,Sequence,PBM E-score
1,TCCGGACA,0.444
2,ACTCCGAG,0.401
3,GGAACACA,-0.109
4,CTCCCGGA,0.376
5,GACCCCGC,0.134
6,CTCTACAG,-0.311
7,CGGGTGGC,0.152
8,GAGAGATC,-0.0834
9,CCGGACGG,0.444
10,AAGCCCGT,0.232
11,AGGCGCCC,-0.0775
12,ATTCAAAG,-0.213
13,ATCACCGG,0.382
14,CATGCAGC,-0.164
15,AGCGGAGG,0.158
16,CGGACAAG,0.357
17,AACCGGCG,0.382
18,AGTCCATC,-0.027
19,GAGGGGAA,0.148
20,ATCCGTCA,0.212
21,CATGCCGG,0.298
22,ATACGTCA,0.0245

row,Sequence,PBM E-score
1,ATGGTGTG,-0.303
2,TGCCGTAA,0.0155
3,ATCGTCCC,0.0149
4,AAGCCGTC,0.27
5,ACGGCCGA,0.419
6,GGGGTTAC,0.218
7,ATCGGCCA,0.253
8,TATCGGCA,0.425
9,ACCATGCG,-0.0491
10,GCGTTGTA,-0.0982
11,CTGGACGA,-0.158
12,AAGTGTGC,-0.132
13,AGACTGAG,-0.208
14,AGGGTCAC,-0.193
15,GGGCCGAC,0.312
16,CAGGTTTA,-0.0176
17,AAATCGGT,0.246
18,TGTCGAAA,-0.229
19,CGTACGAG,0.0155
20,GCGAACGA,0.00245
21,ATTTCTGG,-0.13
22,ATCGGAAA,0.426

row,Sequence,PBM E-score
1,ATTCTGGC,-0.0263
2,AGTTGAGC,-0.188
3,AACGGTAA,0.186
4,GCCGAGCA,0.236
5,ACCGAAAC,0.323
6,CCAGACCA,-0.187
7,ACGGAGAC,0.285
8,ATCTCGGC,0.379
9,CTCGGGAC,0.263
10,TCTCAAGA,-0.0524
11,TGGATACA,-0.288
12,GGCAAGCC,-0.0221
13,CTCGGATC,0.383
14,CGTTGCAC,0.065
15,CATGGTGG,-0.137
16,GACCCGTC,0.0739
17,ACGACCGA,0.275
18,CTCCCCGA,0.247
19,AAGCTGCC,0.0235
20,CATCGGCA,0.266
21,AATCCTAT,0.204
22,AGGAGCTA,-0.192

row,Sequence,PBM E-score
1,ACGAAATC,0.0404
2,AAACTCCG,0.456
3,GTCGCGTA,-0.051
4,GACCGATA,0.434
5,ACCGGGAA,0.35
6,ACGGACGA,0.359
7,CCGAGCGG,0.395
8,ACCTGCTG,-0.058
9,AGGACAGC,-0.0413
10,CGAGGCCA,0.022
11,CTCCGGTC,0.431
12,GACAGCAA,-0.221
13,CCGTCCTA,-0.104
14,CGCGTTGC,0.159
15,CATGGTGA,-0.0558
16,AACGTCCG,0.371
17,ATCCCCGC,0.371
18,AGGTACGG,0.0524
19,GGGCACCA,-0.0557
20,CCGTTGCC,0.299
